In PubChem BioAssay (EPA / NIEHS) one finds AC50 and outcome data, which are given here for 3 molecules.

Calls of active or inactive are those of the source. The calls were made as follows: active = hit-call score of the fitted dose curve at least 0.9, where 1 is the maximum; inactive = score below 0.9.

Read-out in assay [1]: Interleukin-1 alpha (IL1a), IL1A (gene 3552)
Briefly: BSK_KF3CT_IL1a: BioMAP Diversity Plus: KF3CT Assay for Interleukin-1 alpha (IL1a) Biomarker Activity (AID 2283070). The note with it: primary human keratinocytes with fibroblasts; actives raise or lower the signal. Summed up: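 Chemicals were dosed onto co-cultured human keratinocytes and foreskin fibroblasts, IL-1a was quantified by ELISA at 24 h, and activity was fitted in both directions relative to DMSO controls.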

Read-out in assay [2]: TIMP metallopeptidase inhibitor 2 (TIMP2), TIMP2 (gene 7077)
Briefly: BSK_KF3CT_TIMP2: BioMAP Diversity Plus: KF3CT Assay for TIMP metallopeptidase inhibitor 2 (TIMP2) Biomarker Activity (AID 2283071). The conditions noted are these: primary human keratinocytes with fibroblasts; actives raise or lower the signal. Summed up: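 Cells: human keratinocytes co-cultured with foreskin fibroblasts. Treat with chemical, 24 h. Measure TIMP-2 by ELISA; fit curves bidirectionally vs DMSO baseline.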

Read-out in assay [3]: Transforming growth factor beta 1 (TGFb1), TGFB1 (gene 7040)
Briefly: BSK_KF3CT_TGFb1: BioMAP Diversity Plus: KF3CT Assay for Transforming growth factor beta 1 (TGFb1) Biomarker Activity (AID 2283072). The conditions noted are these: primary human keratinocytes with fibroblasts; actives raise or lower the signal. A digest of the protocol:
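Primary human skin cells (keratinocytes, foreskin fibroblasts) were co-cultured, exposed to test chemical and sampled at 24 h. TGF-b1 levels were measured by ELISA and fitted bidirectionally relative to DMSO.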

Read-out in assay [4]: C-C motif chemokine 2 (Homo sapiens) (UniProt P13500)
Briefly: BSK_KF3CT_MCP1: BioMAP Diversity Plus: KF3CT Assay for Monocyte Chemoattractant Protein 1 (MCP1/CCL2) Biomarker Activity (AID 2283073). The conditions noted are these: primary human keratinocytes with fibroblasts; actives raise or lower the signal. A digest of the protocol: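 ELISA readout of MCP-1 after 24 h chemical dosing of a human skin primary co-culture of keratinocytes and foreskin fibroblasts. Activity was fitted in both directions against DMSO.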

Read-out in assay [5]: Matrix Metallopeptidase 9 (MMP9), MMP9 (gene 4318)
Briefly: BSK_KF3CT_MMP9: BioMAP Diversity Plus: KF3CT Assay for Matrix Metallopeptidase 9 (MMP9) Biomarker Activity (AID 2283074).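 As to AC50: MMP9 protein level quantified by ELISA in the co-culture.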 The note with it: primary human keratinocytes with fibroblasts; actives raise or lower the signal. Summed up:
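Human keratinocyte/foreskin fibroblast co-culture; compound added; 24 h; MMP-9 by ELISA; bidirectional fit vs DMSO baseline.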

Read-out in assay [6]: CD40, CD40 (gene 958)
Briefly: BSK_LPS_CD40: BioMAP Diversity Plus: LPS Assay for CD40 Biomarker Activity (AID 2283076). The note with it: primary human HUVEC with PBMC; actives raise or lower the signal. Summed up: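 Cells were dosed, incubated 24 h, then assayed for CD40 by ELISA. Gain or loss of signal was analysed relative to DMSO controls. The culture paired human umbilical vein endothelium with peripheral blood mononuclear cells.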

Read-out in assay [7]: E-selectin (Homo sapiens) (UniProt P16581)
In words: BSK_LPS_Eselectin: BioMAP Diversity Plus: LPS Assay for Eselectin Biomarker Activity (AID 2283077). The note with it: primary human HUVEC with PBMC; actives raise or lower the signal. Summed up: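 Primary human vascular co-culture (endothelium plus PBMC) was dosed with chemical, then E-selectin quantified by ELISA at 24 h. Endpoint values derive from bidirectional curve fitting relative to DMSO.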

Read-out in assay [8]: Interleukin-8 (IL8), CXCL8 (gene 3576)
In words: BSK_LPS_IL8: BioMAP Diversity Plus: LPS Assay for Interleukin-8 (IL8) Biomarker Activity (AID 2283078). The note with it: primary human HUVEC with PBMC; actives raise or lower the signal. A digest of the protocol: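 Readout is IL-8 by ELISA, taken 24 h after compounds were added to LPS-stimulated endothelial/PBMC co-cultures. Both increases and decreases relative to DMSO control were scored through bidirectional fitting.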

The nature of assay [9]: BSK_LPS_SRB: Viability Assessment in the BioMAP Diversity Plus: LPS Assay (AID 2283079).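 Also: total protein by sulforhodamine B absorbance as a cytotoxicity measure; measured one day after compound addition; fitted in both directions against DMSO so loss or gain of signal counts.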 The conditions noted are these: primary human HUVEC with PBMC. Summed up:
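Readout is SRB absorbance at 560 nm (0.1% stain, TCA-fixed parallel cultures) as a total-protein cytotoxicity measure. Cells: primary human umbilical vein endothelium plus peripheral blood mononuclear cells, 24 h after chemical exposure; DMSO served as baseline.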

Read-out in assay [10]: Interleukin-1 alpha (IL1a), IL1A (gene 3552)
Briefly: BSK_LPS_IL1a: BioMAP Diversity Plus: LPS Assay for Interleukin-1 alpha (IL1a) Biomarker Activity (AID 2283080). The conditions noted are these: primary human HUVEC with PBMC; actives raise or lower the signal. A digest of the protocol: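 ELISA read-out of IL-1 alpha from a human primary vascular co-culture (endothelium plus PBMC) under LPS, sampled 24 hours post-dosing. Activity was fitted in both directions relative to DMSO controls.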

Read-out in assay [11]: Monocyte Chemoattractant Protein-1 (MCP1), CCL2 (gene 6347)
In words: BSK_LPS_MCP1: BioMAP Diversity Plus: LPS Assay for Monocyte Chemoattractant Protein-1 (MCP1) Biomarker Activity (AID 2283081).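 As to AC50: secreted MCP-1 protein quantified by ELISA in culture supernatant.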 The note with it: primary human HUVEC with PBMC; actives raise or lower the signal. Summed up:
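Human endothelial–PBMC co-cultures were dosed with chemical, then LPS-driven MCP-1 levels were quantified by ELISA at 24 h. Activity in either direction was fitted versus DMSO negative control.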

Assay [12] in a line: BSK_LPS_PGE2: BioMAP Diversity Plus: LPS Assay for Prostaglandin E2 (PGE2) Biomarker Activity (AID 2283082). The conditions noted are these: primary human HUVEC with PBMC; actives raise or lower the signal. Summed up: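 LPS-activated HUVEC/PBMC co-culture; cmpd dosed, 24 h; PGE2 by ELISA; bidirectional fit vs DMSO; SRB (0.1%, TCA-fixed, 560 nm) in parallel plates for overt cytotox.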

Read-out in assay [13]: Macrophage colony-stimulating factor (MCSF), CSF1 (gene 1435)
Briefly: BSK_LPS_MCSF: BioMAP Diversity Plus: LPS Assay for Macrophage colony-stimulating factor (MCSF) Biomarker Activity (AID 2283083). The note with it: primary human HUVEC with PBMC; actives raise or lower the signal. A digest of the protocol:
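ELISA readout of M-CSF after 24 h compound exposure in a human endothelial/PBMC co-culture. Activity, in either direction, is fitted relative to DMSO vehicle.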

Read-out in assay [14]: Tissue Factor, F3 (gene 2152)
Briefly: BSK_LPS_TissueFactor: BioMAP Diversity Plus: LPS Assay for Tissue Factor Biomarker Activity (AID 2283084). The note with it: primary human HUVEC with PBMC; actives raise or lower the signal. A digest of the protocol: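 ELISA signal for cell-surface Tissue Factor (CD142) was read 24 h after compound dosing of an LPS-stimulated human endothelial–PBMC primary co-culture. Gain or loss of signal was scored relative to DMSO.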

Read-out in assay [15]: Tumor necrosis factor (Homo sapiens) (UniProt P01375)
In words: BSK_LPS_TNFa: BioMAP Diversity Plus: LPS Assay for Tumour Necrosis Factor alpha (TNFa) Biomarker Activity (AID 2283085).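 As to AC50: TNFa protein level quantified by ELISA in the co-culture.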 The conditions noted are these: primary human HUVEC with PBMC; actives raise or lower the signal. Summed up: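 Read-out is ELISA of TNFa in primary human endothelial cell–PBMC co-cultures at 24 h after compound. Activity in either direction was fitted against DMSO.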

Read-out in assay [16]: Vascular cell adhesion molecule 1 (VCAM1), VCAM1 (gene 7412)
In words: BSK_LPS_VCAM1: BioMAP Diversity Plus: LPS Assay for Vascular cell adhesion molecule 1 (VCAM1) Biomarker Activity (AID 2283086). The conditions noted are these: primary human HUVEC with PBMC; actives raise or lower the signal. Summed up:
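HUVEC + PBMC co-culture, LPS system; compound 24 h; VCAM-1 by ELISA; bidirectional fit vs DMSO control; parallel SRB (0.1%, TCA-fixed, 560 nm) for cytotoxicity.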

Read-out in a further assay: CD38, CD38 (gene 952)
In words: BSK_SAg_CD38: BioMAP Diversity Plus: SAg Assay for CD38 Biomarker Activity (AID 2283087). The conditions noted are these: primary human HUVEC with PBMC; actives raise or lower the signal. A digest of the protocol: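 Human HUVEC plus PBMC co-culture stimulated with superantigen; CD38 measured by ELISA 24 h after chemical dosing. Fluorescence read-out, bidirectional fit against DMSO; cytotoxicity tracked in parallel by SRB and Alamar Blue.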

Read-out in assay [17]: CD40, CD40 (gene 958)
In words: BSK_SAg_CD40: BioMAP Diversity Plus: SAg Assay for CD40 Biomarker Activity (AID 2283088). The conditions noted are these: primary human HUVEC with PBMC; actives raise or lower the signal. A digest of the protocol:
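Compounds were dosed onto a human primary endothelial–PBMC co-culture, and after 24 h CD40 was quantified by ELISA using a fluorescence signal. Activity in either direction was fitted relative to DMSO.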

Read-out in another assay: CD69, CD69 (gene 969)
In words: BSK_SAg_CD69: BioMAP Diversity Plus: SAg Assay for CD69 Biomarker Activity (AID 2283089).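 As to AC50: cell surface CD69 protein quantified by ELISA with fluorescence detection.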 The note with it: primary human HUVEC with PBMC; actives raise or lower the signal. Summed up: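 Endothelial/PBMC co-culture; chemical added; 24 h incubation; CD69 ELISA with fluorescence detection; bidirectional fit vs DMSO.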

Tumor necrosis factor (Homo sapiens), sequence (P01375 whole entry, looked up): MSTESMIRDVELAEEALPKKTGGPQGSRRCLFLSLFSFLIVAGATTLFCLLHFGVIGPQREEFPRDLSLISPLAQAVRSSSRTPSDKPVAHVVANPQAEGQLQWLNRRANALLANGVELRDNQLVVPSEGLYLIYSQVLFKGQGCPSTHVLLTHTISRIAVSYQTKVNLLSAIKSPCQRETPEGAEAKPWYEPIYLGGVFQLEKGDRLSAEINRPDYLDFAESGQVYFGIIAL
E-selectin (Homo sapiens), sequence (P16581 whole entry, looked up): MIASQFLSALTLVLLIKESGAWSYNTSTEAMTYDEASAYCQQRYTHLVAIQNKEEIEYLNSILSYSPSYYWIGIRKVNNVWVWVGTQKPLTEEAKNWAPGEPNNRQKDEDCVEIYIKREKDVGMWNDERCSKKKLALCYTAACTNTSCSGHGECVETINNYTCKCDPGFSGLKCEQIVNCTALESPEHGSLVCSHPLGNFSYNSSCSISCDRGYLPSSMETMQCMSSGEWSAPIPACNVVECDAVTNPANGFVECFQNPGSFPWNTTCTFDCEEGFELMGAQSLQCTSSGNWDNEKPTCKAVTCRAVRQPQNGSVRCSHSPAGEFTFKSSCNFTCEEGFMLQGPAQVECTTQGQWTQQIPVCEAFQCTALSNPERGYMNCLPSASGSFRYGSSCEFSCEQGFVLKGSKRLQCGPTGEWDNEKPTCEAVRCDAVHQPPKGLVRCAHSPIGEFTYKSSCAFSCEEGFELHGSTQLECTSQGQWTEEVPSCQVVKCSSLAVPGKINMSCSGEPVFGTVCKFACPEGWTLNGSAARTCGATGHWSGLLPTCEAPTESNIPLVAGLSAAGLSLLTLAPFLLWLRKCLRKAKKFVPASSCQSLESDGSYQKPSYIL

Turning to `Cc1cc(O)c(C(C)(C)C)cc1C(C)(C)C`, the AC50 is 4.04 µM (active) in assay [1]; 2.05 µM (active) in assay [2]; 3.85 µM (active) in [3]; 3.37 µM (active) in [4]; 5.96 µM (active) in [5]; 5.28 µM (active) with CD40, CD40 (gene 958) [6]. In addition, the AC50 in assay [7] was 6.95 µM (active); in assay [8] it was 9.26 µM (active); in assay [9], 7.74 µM (active); in assay [10], 5.31 µM (active); in assay [11], 9.04 µM (active); in assay [13] it was 5.29 µM (active). For the same molecule, the AC50 is 5.3 µM (active) in assay [14]; 9.79 µM (active) in assay [15]; 5.9 µM (active) in assay [16]; 10.1 µM (active) with CD38, CD38 (gene 952); 5.09 µM (active) with CD40, CD40 (gene 958) [17]; 5.18 µM (active) with CD69, CD69 (gene 969). Moreover, in assay [12], the outcome was inactive.

For the molecule `Cc1ccc(O)c(-n2nc3ccccc3n2)c1`, the outcome in assay [1] is “inactive”; in assay [2] it was “inactive”; in [3], “inactive”; in assay [4], “inactive”; in [5], “inactive”; in the assay with CD40, CD40 (gene 958) [6], “inactive”. The outcome in assay [7], in [8], in [9], in assay [10], in assay [11] and in assay [12] was inactive. Besides, the outcome in [13] is “inactive”; in assay [14] it was “inactive”; in assay [16] it was “inactive”; in the assay with CD38, CD38 (gene 952), “inactive”; with CD40, CD40 (gene 958) [17], “inactive”; in the assay with CD69, CD69 (gene 969), “inactive”. Moreover, the AC50 in [15] is 1.8 µM (active).

Consider `CCN(CC)c1ccc2c(c1)Oc1cc(N(CC)CC)ccc1C21OC(=O)c2ccccc21`, for which the outcome was “inactive” in assay [1]; “inactive” in assay [2]; “inactive” in assay [3]; “inactive” in assay [4]; “inactive” in assay [5]; “inactive” with CD40, CD40 (gene 958) [6]. The result in assay [7], in assay [9], in [10], in [11], in assay [12] and in assay [13] was inactive. Also, the outcome was “inactive” in assay [15]; “inactive” in assay [16]; “inactive” with CD38, CD38 (gene 952); “inactive” in the assay with CD40, CD40 (gene 958) [17]; “inactive” with CD69, CD69 (gene 969). The AC50 in assay [8] was 6.55 µM (active); in assay [14] it was 10 µM (active).

A word on the AC50: it is the concentration at which the activity in the assay is half-maximal.
